# Assay results published in PubChem BioAssay (NCATS).
# Records with an inconclusive call do not appear. The source made the active and inactive calls. Calls come from the whole dose curve; as a rule, active = well fitted cell-killing curve with a large enough effect; inconclusive = small, poorly fitted or top-dose-only effect, or effect the other way; inactive = no such curve, though single readings can be large or run the other way. Non-standard residues stand in square brackets, D forms with d. Residues, ends and D or L forms follow the SMILES beside them. Peptide text beside a SMILES is read from it. *: point of attachment. Sta = CC(C)C[C@H](N)[C@@H](O)CC(=O)O; Isovaleryl = CC(C)CC(=O)*
# Test: Quantitative High-Throughput drug screen in 47 multiple myeloma cell lines against the NCATS MIPE library collection: KMS27_JCRB cell viability assay (AID 1918970); note: nearly all actives have a fitted effect of over 30% in size
# Settings: KMS27 myeloma cells, CellTiter-Glo ATP viability, 48 h; series mostly up to 45.8 µM; viability (% of DMSO): at the top concentration
# Description: PI: Beverly A. Mock Ph.D.
# Laboratory of Cancer Biology and Genetics,
# Center for Cancer Research, National Cancer Institute,
# National Institute of Health, Bethesda, Maryland
# Drug resistance and disease progression are common in multiple myeloma (MM) patients, underscoring the need for new therapeutic combinations. […] We hypothesized that effective combinations would reduce MYC expression and enhance p16 activity. […] These preclinical data identify potentially useful drug combinations for evaluation in drug-resistant MM and reveal potential mechanisms of combined drug sensitivity.
# Described herein is the primary MIPE qHTS used to cherrypick compounds. Validated compounds were then further tested for potential synergistic activiy.
# [1] Peat TJ, Gaikwad SM, Dubois W, Gyabaah-Kessie N, Zhang S, Gorjifard S, Phyo Z, Andres M, Hughitt VK, Simpson RM, Miller MA, Girvin AT, Taylor A, Williams D, D'Antonio N, Zhang Y, Rajagopalan A, Flietner E, Wilson K, Zhang X, Shinn P, Klumpp-Thomas C, McKnight C, Itkin Z, Chen L, Kazandijian D, Zhang J, Michalowski AM, Simmons JK, Keats J, Thomas CJ, Mock BA. Drug combinations identified by high-throughput screening promote cell cycle transition and upregulate Smad pathways in myeloma. […] Epub 2023 Jun 24. PMID: 37356470; PMCID: PMC10408729.
# SEQUENCE No. (e.g., 1, 2, 3, etc.); […] (e.g., Cells, Incubation, Reagent, etc.); VALUE and DESCRIPTION.
# 1; Cells; 5 uL; white, solid bottom 1536-well Greiner assay plate.
# 2; Compounds; 23 nL; Kalypsis pin tool (Wako USA) equipped with a 1536-well pin head to transfer to the assay plates.
# 3; Incubation; 48 hours; 37C incubation.
# 4; Reagent;5uL; CellTiter Glo (Promega).
# 5; Detector; 425V; Luminescence; Viewlux PerkinElmer.
# NOTES (numbers refer to Sequence numbers above)
# 1. The cell-based screening methods employed in this study were like those previously published. Briefly, the corresponding myeloma cell lines were screened in 1,536-well plates with 500 cells, 5-uL per well for inhibition of cell viability (assessed by measuring ATP levels with CellTiterGlo).
# 2. NCATS MIPE 4.0 library of approved and investigational drugs were added using the Kalypsis pin tool. Wells treated with DMSO only for 100% viability and media only wells for 0% viability were used as controls.
# 3. The assay plates were covered and incubated for 48 hours in a 37C, 5% CO2 incubator with controlled humidity.
# 4. After 48 hours, CellTilter-GloTM luminescent substrate mix (Promega) reagent was added to the assay plate and plates we incubated for 5 min at room temperature.
# 5. Signal was measured as median relative luminescence units on a ViewLux (PerkinElmer) multiplate reader.
# [1] Heske CM, Davis MI, Baumgart JT, Wilson K, Gormally MV, Chen L, Zhang X, Ceribelli M, Duveau DY, Guha R, Ferrer M, Arnaldez FI, Ji J, Tran HL, Zhang Y, Mendoza A, Helman LJ, Thomas CJ. Matrix Screen Identifies Synergistic Combination of PARP Inhibitors and Nicotinamide Phosphoribosyltransferase (NAMPT) Inhibitors in Ewing Sarcoma. Clin Cancer Res. 2017 Dec 1;23(23):7301-7311. doi: 10.1158/1078-0432.CCR-17-1121. Epub 2017 Sep 12. PMID: 28899971; PMCID: PMC6636827.
# Potency is the fitted concentration of half-maximal effect.
SMILES,viability (% of DMSO),Potency
CCCCCCCCCCCCCCCCCCCCCCO,113% (inactive),
Nc1nc(Cl)nc2c1ncn2[C@H]1C[C@H](O)[C@@H](CO)O1,,0.296 µM (active)
Cc1ccc(C(=O)c2cc(O)c(O)c([N+](=O)[O-])c2)cc1,,23.5 µM (active)
CCC[C@@H]1C[C@@H](C(=O)N[C@@H]([C@H]2O[C@H](SC)[C@H](O)[C@@H](O)[C@H]2O)[C@@H](C)O)N(C)C1,110% (inactive),
Oc1ccc(OCc2ccccc2)cc1,101% (inactive),
O=C1CCc2ccc(OCCCCN3CCN(c4cccc(Cl)c4Cl)CC3)cc2N1,123% (inactive),
Clc1ccc(C(Cn2ccnc2)OCc2c(Cl)cccc2Cl)c(Cl)c1 (stereo not given),,23.5 µM (active)
CN(C)c1ccc2nc3ccc(=[N+](C)C)cc-3sc2c1,,1.32 µM (active)
CC(C)CC(=O)N[C@H](C(=O)N[C@H](C(=O)N[C@@H](CC(C)C)[C@@H](O)CC(=O)N[C@@H](C)C(=O)N[C@@H](CC(C)C)[C@@H](O)CC(=O)O)C(C)C)C(C)C (Isovaleryl-VV[Sta]A[Sta]-OH),136% (inactive),
COc1ccccc1N1CCN(CCN(C(=O)C2CCCCC2)c2ccccn2)CC1,,9.35 µM (active)
O=P(O)(O)C(O)(Cn1ccnc1)P(=O)(O)O,111% [at 23.2 µM] (inactive),
COc1c(O)cc2c(c1O)[C@@H]1O[C@H](CO)[C@@H](O)[C@H](O)[C@H]1OC2=O,96.7% (inactive),
Clc1ccc(C(Cn2ccnc2)OCc2ccc(Sc3ccccc3)cc2)c(Cl)c1 (stereo not given),,18.7 µM (active)
O=c1cc(N2CCOCC2)oc2c(-c3ccccc3)cccc12,124% (inactive),
O=c1ccc2ccc(O)c(O)c2o1,,18.7 µM (active)
Cc1cccc(C#Cc2ccccc2)n1,118% (inactive),
C[C@H](Cc1ccc(O)c(O)c1)[C@@H](C)Cc1ccc(O)c(O)c1,,9.35 µM (active)
S=c1nc[nH]c2nc[nH]c12,,7.43 µM (active)
COC(=O)[C@H](Cc1ccccc1)NC(=O)[C@@H](N)CC(=O)O (H-Asp-Phe-OMe),123% (inactive),
Cc1nc(Nc2ncc(C(=O)Nc3c(C)cccc3Cl)s2)cc(N2CCN(CCO)CC2)n1,,10.5 µM (active)

SMILES,viability (% of DMSO),Potency
Nc1nc(N)c(N=O)c(OCC2CCCCC2)n1,,6.62 µM (active)
COC1=C(OC)C(=O)C(CCCCCCCCCCO)=C(C)C1=O,,18.7 µM (active)
NNc1nncc2ccccc12,98.3% (inactive),
O=C1c2ccccc2-c2n[nH]c3cccc1c23,,2.96 µM (active)
CN(C)CCCC1(c2ccc(F)cc2)OCc2cc(C#N)ccc21 (stereo not given),119% (inactive),
O=C(CCc1ccc(O)cc1)c1c(O)cc(O)cc1O,,1.05 µM (active)
Cc1cc(C2CCCCC2)n(O)c(=O)c1,,5.26 µM (active)
CCC1=C(C)CN(C(=O)NCCc2ccc(S(=O)(=O)NC(=O)NC3CCC(C)CC3)cc2)C1=O (stereo not given),134% (inactive),
Cc1cc(O)c2c(c1)C(=O)c1cc(O)cc(O)c1C2=O,109% (inactive),
CC(C)(S)[C@@H](N)C(=O)O,113% (inactive),
CC1=C(C(=O)O)N2C(=O)[C@@H](NC(=O)[C@H](N)C3=CCC=CC3)[C@H]2SC1,101% (inactive),
Clc1ccc2c(N3CCN(CCCN4CCN(c5ccnc6cc(Cl)ccc56)CC4)CC3)ccnc2c1,126% [at 23.2 µM] (inactive),
C[Se]CCC(N)C(=O)O (stereo not given),115% [at 92.2 µM] (inactive),
C=C(c1ccc(C(=O)O)cc1)c1cc2c(cc1C)C(C)(C)CCC2(C)C,,0.0418 µM (active)
Clc1ccc(C(Cn2ccnc2)OCc2ccsc2Cl)c(Cl)c1 (stereo not given),,26.4 µM (active)
CC(C)c1nc(CN(C)C(=O)N[C@H](C(=O)N[C@@H](Cc2ccccc2)C[C@H](O)[C@H](Cc2ccccc2)NC(=O)OCc2cncs2)C(C)C)cs1,116% (inactive),
Cc1nc2n(c(=O)c1CCN1CCC(c3noc4cc(F)ccc34)CC1)CCCC2,79.5% (inactive),
O=C1NC(=O)C(c2ccccc2[N+](=O)[O-])=C1Nc1ccc(O)c(Cl)c1,96.7% (inactive),
NS(=O)(=O)c1cc(C(=O)O)c(NCc2ccco2)cc1Cl,119% (inactive),
NC(=O)Cc1cccc(C(=O)c2ccccc2)c1N,121% (inactive),
